The values below come from PubChem BioAssay (NCI).

Compounds without any hit were thinned out: in the full panel of roughly 83,000, 20% have a hit.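 Values shown are percent growth following 48 h exposure of cells in 96-well plates to a single concentration of compound; below 10 was considered active.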 Activity calls are given as the source filed them.

The subject of the assay is OVCAR-5 ovarian. Nature of the assay: NCI-60 one-dose screen, 48 h (100 = growth as untreated, 0 = no growth, -100 = all killed). Particulars: 10 µM unless noted. How it is done:
Growth inhibition of the OVCAR-5 human tumor cell line is measured as a screen for anti-cancer activity. Cells are grown in 96 well plates and exposed to the test compound for 48 hours. Compounds are tested at a single concentration, which is 10^-5 M for most compounds. The reported endpoint is percent growth (GI% or GIPRCNT), where numbers from 0 - 100% represent growth inhibition, and numbers from -100% - 0 represent cell death. For example, a value of 40 represents 60% growth inhibition. A value of 0 means no net growth occurred over the course of the experiment. A value of -40 indicates 40% of cells at the beginning of the experiment died by the end of the experiment. A value of -100 means all cells are dead at the end of the experiment.
NCI-60 Human Tumor Cell Lines Screen was performed using the standard one-dose NCI protocol, which is described in more detail at https://dtp.cancer.gov/discovery_development/nci-60/default.htm.
Compounds with GIPRCNT values below 10 were considered active. Activity score was based on GIPRCNT using the following formula: […]
Score is 0 for GIPRCNT values of 100 or above, 50 for GIPRCNT values of 0, and 100 for GIPRCNT values of -100.
Consider `CCCCCCCCN(CCO)CCCCCCCC`, for which the growth is 96.9% (inactive).

With `C[C@@H]1CN(c2nc3c(cc2F)c(=O)c(C(=O)O)cn3C(C)(C)C)C[C@H](C)N1`, the growth is 109% (inactive). The value for `O=C(c1ccccc1)C(CN1CCCCC1)c1ccccc1` (stereo not given) was 32.5% (inactive); that for `Clc1ccc2[nH]cc(-c3cncn3CCc3ccccc3)c2c1` was 74.7% (inactive). The value for `CCCCCCCCCCCCCCCCNC(=O)Nc1ccc2ccccc2c1` was 111% (inactive); that for `Cc1cc2ccccn2c1C(=O)c1ccc(C(=O)c2ccccc2)cc1` was 87.8% (inactive); that for `CCOc1cc(/C=C/C(=O)C(C(=O)/C=C/c2ccc(OC(=O)CNc3nc4ccccc4[nH]3)c(OCC)c2)C(=O)CNc2nc3ccccc3[nH]2)ccc1OC(=O)CNc1nc2ccccc2[nH]1` was 11.5% (inactive).

Regarding `Cc1[nH]c(=O)[nH]c(=O)c1CCSSCCc1c(C)[nH]c(=O)[nH]c1=O`, the growth is 110% (inactive). With `C=C(CN1CCc2c([nH]c3ccccc23)C1)c1ccc(C(=O)Nc2ccon2)cc1` the figure was 90.2% (inactive); with `O=Nc1c2cccnc2n2nnc3ccc(Cl)cc3c12`, 94.9% (inactive). With `O=[N+]([O-])c1ccc(NS(=O)(=O)c2ccc(Cl)c(Cl)c2)cc1` the figure was 113% (inactive); with `O=C(Nc1ccc(Cl)cc1)Nc1ccccc1CNc1nc(Nc2ccc(OCCN3CCCC3)cc2)ncc1Cl`, 105% (inactive). On to `N=C1c2nc3n(c2C(=O)c2nc4n(c21)CCCCC4)CCCCC3`, for which the growth was 123% (inactive). Regarding `CC(=O)Nc1cc2c3c(cccc3c1)-c1ccccc1-2`, the growth was 85.6% (inactive). The value for `O=C(Nc1nc2ccc(OC(F)(F)F)cc2s1)c1ccc(F)cc1` was 43% (inactive).

For the compound `CCCCN1c2nc3ccccc3cc2Sc2cc3ccccc3nc21`, the growth was 93.6% (inactive).

As for `O=C(COc1ccc(/C=C2\Cc3ccccc3C2=O)cc1)c1ccc(Cl)cc1`, the growth is 102% (inactive). For the compound `COc1cccc(CCN2C(=O)CCC3=C2CCC3=O)c1`, the growth is 104% (inactive). As to `CCOc1cc(/C=C/C(=O)CC(=O)/C=C/c2ccc(OC(=O)CNCCN(CC)CC)c(OCC)c2)ccc1OC(=O)CNCCN(CC)CC`, the growth is -34.5% (active). Turning to `CN[C@@H]1C(OC2[C@H](O[C@H]3[C@H](O)[C@@H](O)[C@H](N=C(N)N)[C@@H](O)[C@@H]3N=C(N)N)OC(C)[C@]2(O)CO)OC(CO)C(O)C1O` (stereo not given in full), the growth was 102% (inactive). With `CCCCCCCC[Si](OCC)(OCC)OCC` the figure was 104% (inactive).

Regarding `C[C@]12CCC(=O)C=C1CC[C@H]1[C@@H]3C[C@@H](O)[C@](O)(C(=O)CO)[C@@]3(C)C[C@H](O)[C@@]12F`, the growth is 86.7% (inactive).

For the compound `Clc1ccc(C2c3ccccc3-c3nccn32)c(Cl)c1` (stereo not given), the growth is 114% (inactive). The value for `CCCCCCCCCCCCCCCCCC1=NC(C)(CO)CO1` (stereo not given) was 90.5% (inactive). The value for `COc1ccc(-c2nnc3c4[nH]cnc4ncn23)c(OC)c1` was 17% (inactive); that for `COc1cnc2c(c1)C(=O)c1c-2n(CCCn2ccnc2)c(=O)c2cc(F)ccc12` was -30.4% (active); that for `c1ccc(COc2ccc(Nc3ncnc4c3cnn4-c3ccccc3)cc2)cc1` was 98.9% (inactive).

As to `O=C1NC(=O)/C(=C\c2ccco2)S1`, the growth was 95.9% (inactive).

Consider `O=C1/C(=C/c2ccccc2O)C(=S)SN1Cc1ccco1`, for which the growth was 102% (inactive). With `O=c1ncc(-c2ccc(C(F)(F)F)cc2)c(NC2CCCCCC2)[nH]1` the figure was 91.3% (inactive); with `N#Cc1c(-c2ccccc2)cc(-c2ccccc2)n(CCC(=O)O)c1=O`, 94.2% (inactive); with `COc1cc(C2CC(C3C(=O)N(C)C(=O)N(C)C3=O)=NN2c2cc(Cl)cc(Cl)c2)cc(OC)c1OC` (stereo not given), 108% (inactive).

As to `O=Cc1ncc(-c2ccc(C(F)(F)F)cc2)c(NC2CCCCCC2)n1`, the growth was -91.8% [100 µM] (active).

Turning to `CC1CN(CC(O)c2ccc(Br)cc2)CCO1` (stereo not given), the growth was 103% (inactive).

Regarding `c1ccc(Nc2ccc(Nc3nc(-c4ccccc4)nc4ccccc34)cc2)cc1`, the growth was 81.5% (inactive).

Take `CCCn1c(N)c(C(=O)CNc2ccc(I)cc2)c(=O)[nH]c1=O`: the growth is 137% (inactive). In the case of `Cc1ccc(C(NC(=O)c2ccccc2)c2ccc3cccnc3c2O)cc1` (stereo not given), the growth was 44.8% (inactive).

Turning to `COc1cccc(C2=NN(C(C)=O)C(c3cc(OC)c(OC)c(OC)c3)C2)c1` (stereo not given), the growth is 58.3% (inactive). With `CC(=O)N1N=C(c2ccc3c(c2)OCO3)CC1c1c(C)nn(-c2ccccc2)c1N(C)Cc1ccccc1` (stereo not given) the figure was 97.1% (inactive); with `OCc1n(Cc2ccc3ccccc3c2)cc[n+]1Cc1ccc2ccccc2c1`, 62.3% (inactive).
